Assay [1] has as its target Aryl hydrocarbon receptor (Homo sapiens) (UniProt P35869). The assay is described as follows: qHTS assay to identify small molecule that activate the aryl hydrocarbon receptor (AhR) signaling pathway (AID 743085). Further: nearly all actives have a fitted effect of over 15% in size. Further: potency means the concentration at half of the fitted maximal effect.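 On activation: HG2L7.5c1 human HepG2 liver cells with stably integrated DRE-driven firefly reporter; series mostly up to about 70 µM.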 A digest of the protocol: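 Stably transfected human liver carcinoma cells (HG2L7.5c1; 20 DRE-firefly luciferase) were incubated 5 h, dosed, and kept 24 h at 37C. Agonism was scored from increased luciferase luminescence.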
A general note: In qHTS, concentration-response curves come from the screen itself.

Assay [2] is described as follows: qHTS assay to identify small molecule that activate the aryl hydrocarbon receptor (AhR) signaling pathway - cell viability counter screen (AID 743086).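 Further: HepG2 liver cells carrying the AhR DRE luciferase reporter; series mostly up to about 70 µM; nearly all actives have a fitted effect of over 45% in size.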 The procedure, abridged: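 HepG2-AhR-luc (HG2L7.5c1) cells, 4000/well, were preincubated 5 h at 37C, exposed to compound in qHTS format for 24 hr at 37C, then given CellTiter-Fluor for 30 min; viability was read as fluorescence in the reporter wells.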

In assay [3] the target is Peroxisome proliferator-activated receptor gamma (Homo sapiens) (UniProt P37231). The assay is described as follows: qHTS assay to identify small molecule agonists of the peroxisome proliferator-activated receptor gamma (PPARg) signaling pathway (AID 743094; active means well fitted activation curve with a large enough effect in the signal ratio in the repeat runs, not every such curve was filed as active; the % refers to the signal ratio). The procedure, abridged: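 Following 5 h plating at 37C, PPARg-bla HEK293H cells receive compound or DMSO for 17 h; fluorescence intensity is recorded after LiveBLAzer B/G loading for 1 h at room temperature.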

Assay [4] shares this target. Briefly: qHTS assay to identify small molecule antagonists of the peroxisome proliferator-activated receptor gamma (PPARg) signaling pathway (AID 743191; calls by dose curve; further: nearly all actives have a fitted effect of over 30% in size; further: potency means the concentration at half of the fitted maximal effect). A digest of the protocol:
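GeneBLAzer PPARg UAS-bla HEK293H cells carrying a UAS-driven beta-lactamase reporter were plated at 3000 cells/well, preincubated 5 h at 37C, then given compound for 17 h at 37C; LiveBLAzer B/G FRET substrate was read after 1 h at room temperature.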

Assay [5] can be described thus: qHTS assay to identify small molecule antagonists of the peroxisome proliferator-activated receptor gamma (PPARg) signaling pathway - cell viability counter screen (AID 743194). Further: nearly all actives have a fitted effect of over 55% in size. A digest of the protocol:
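PPARg-UAS-bla HEK293H cells were plated, rested 5 h at 37 C, then treated with compounds plus rosiglitazone (50 nM final) for 17 h at 37 C; viability was then read by CellTiter-Glo luminescence after 30 min at room temperature.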

Assay [6] can be described thus: qHTS assay for small molecule agonists of the antioxidant response element (ARE) signaling pathway - cell viability counter screen (AID 743203; calls by dose curve; further: nearly all actives have a fitted effect of over 55% in size). A digest of the protocol:
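Compounds in DMSO were pinned onto ARE-bla HepG2 cells plated 5 hrs earlier at 2,000 cells/well. Sixteen hours later at 37C/5% CO2, CellTiter-Glo was added and luminescence measured after 30 min at room temperature.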

Assay [7] is described as follows: qHTS assay for small molecule activators of the heat shock response signaling pathway - cell viability counter screen (AID 743209). Further: nearly all actives have a fitted effect of over 50% in size. The procedure, abridged:
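Counter screen for cytotoxicity in HeLa HSE-bla reporter cells. Treatment was 5 h at 37 C; viability was detected by luminescent ATP assay (CellTiter-Glo) in the same wells as the beta-lactamase read.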

Assay [8] is described as follows: qHTS assay for small molecule activators of the heat shock response signaling pathway (AID 743210; active means well fitted activation curve with a large enough effect in the signal ratio in the repeat runs, with a control signal flat, not every such curve was filed as active; the % refers to the signal ratio; further: series mostly up to about 63 µM). A digest of the protocol:
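HSE-bla HeLa cells (beta-lactamase reporter under heat shock response elements) were exposed to compounds for 5 h at 37 C, then loaded with LiveBLAzer B/G FRET substrate for 2.5 h at room temperature before fluorescence reading.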

Assay [9] in a line: qHTS assay to identify small molecule agonists of the peroxisome proliferator-activated receptor delta (PPARd) signaling pathway - cell viability counter screen (AID 743211). Further: nearly all actives have a fitted effect of over 55% in size. The procedure, abridged: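 In the same wells used for beta-lactamase reporter measurement, cytotoxicity is scored by CellTiter-Glo. HEK293H PPARd-bla cells receive compound for 17 h at 37C following a 5 h settling period.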

In assay [10] the target is Peroxisome proliferator-activated receptor delta (Homo sapiens) (UniProt Q03181). The assay is described as follows: qHTS assay to identify small molecule agonists of the peroxisome proliferator-activated receptor delta (PPARd) signaling pathway (AID 743212; calls by dose curve). The procedure, abridged:
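GeneBLAzer PPARd UAS-bla HEK293H cells (beta-lactamase reporter under UAS control), plated and rested 5 h at 37 C, then exposed to compounds in DMSO at 37 C; LiveBLAzer B/G FRET substrate added, 2 h room temperature, fluorescence read.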

Assay [11] can be described thus: qHTS assay to identify small molecule antagonists of the peroxisome proliferator-activated receptor delta (PPARd) signaling pathway - cell viability counter screen (AID 743213). Further: nearly all actives have a fitted effect of over 50% in size. The procedure, abridged: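 HEK293H cells with the PPARd UAS-bla reporter, co-treated 17 h at 37 C with compounds and L165041 (300 nM final), were lysed with CellTiter-Glo. Luminescence indicated viable cell content.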

Assay [12] addresses Peroxisome proliferator-activated receptor delta (Homo sapiens) (UniProt Q03181). The assay is described as follows: qHTS assay to identify small molecule antagonists of the peroxisome proliferator-activated receptor delta (PPARd) signaling pathway (AID 743215; active means well fitted inhibition curve with a large enough effect in the signal ratio in the repeat runs, not every such curve was filed as active; the % refers to the signal ratio;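 further: cells stimulated with agonist L165041 at 300 nM final during compound exposure; series mostly up to about 62 µM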). A digest of the protocol: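 With L165041 present at 300 nM final, compounds were incubated 17 h at 37 C on PPARd UAS-bla HEK293H cells. A FRET-based beta-lactamase substrate was then applied for 2 h at room temperature and fluorescence intensity recorded.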

The nature of assay [13]: qHTS assay to identify small molecule agonists of the farnesoid-X-receptor (FXR) signaling pathway - cell viability counter screen (AID 743218). Further: nearly all actives have a fitted effect of over 45% in size. A digest of the protocol:
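After 16 h at 37 C with test compounds, FXR-bla HEK 293T cells were given LiveBLAzer B/G substrate for 2 h at RT and then CellTiter-Glo; luminescence was taken after 30 min.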

The nature of assay [14]: qHTS assay to identify small molecule antagonists of the farnesoid-X-receptor (FXR) signaling pathway - cell viability counter screen (AID 743221; active means well fitted cell-killing curve with a large enough effect in the repeat runs, not every such curve was filed as active; further: nearly all actives have a fitted effect of over 50% in size). A digest of the protocol:
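Here viability was scored by luminescence after CellTiter-Glo addition to wells already read for beta-lactamase. Prior treatment: compound plus CDCA (50 uM final), 16 h, 37 C, HEK 293T FXR-bla cells.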

The target in assay [15] is Vitamin D3 receptor (Homo sapiens) (UniProt P11473). The assay is described as follows: qHTS assay to identify small molecule agonists of the vitamin D receptor (VDR) signaling pathway (AID 743222; calls by dose curve). The procedure, abridged: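 VDR-bla cells were seeded, left 4 h, treated with compounds in DMSO for 16 h, incubated 2 h at RT with B/G FRET substrate, and read for fluorescence.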

Assay [16] shares this target. The assay is described as follows: qHTS assay to identify small molecule antagonists of the vitamin D receptor (VDR) signaling pathway (AID 743223; active means well fitted inhibition curve with a large enough effect in the signal ratio in the repeat runs, not every such curve was filed as active; the % refers to the signal ratio). A digest of the protocol:
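Inhibition of agonist-driven VDR signalling is scored in VDR-bla cells: 3 nM final 1alpha,25-dihydroxyvitamin D3 plus compound, 16 h at 37C, then beta-lactamase detection by FRET substrate fluorescence after 2 h.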

Assay [17] can be described thus: qHTS assay to identify small molecule agonists of the vitamin D receptor (VDR) signaling pathway - cell viability counter screen (AID 743224). Further: series mostly up to about 63 µM; nearly all actives have a fitted effect of over 50% in size. A digest of the protocol: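 Here cell health was gauged by luminescent ATP detection (CellTiter-Glo, 30 min RT) in VDR-bla cells that had been incubated with test compounds for 16 h at 37C and 5% CO2.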
The target in assay [18] is Bile acid receptor (Homo sapiens) (UniProt Q96RI1). The assay is described as follows: qHTS assay to identify small molecule antagonists of the farnesoid-X-receptor (FXR) signaling pathway (AID 743217; active means well fitted inhibition curve with a large enough effect in the signal ratio in the repeat runs, not every such curve was filed as active; the % refers to the signal ratio). The procedure, abridged:
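In this cell-based antagonist screen, inhibition of CDCA-driven (50 uM final) UAS-beta-lactamase expression in HEK 293T cells was measured by FRET fluorescence following 16 h compound exposure at 37 °C.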

Assay [19] has the same target. The assay is described as follows: qHTS assay to identify small molecule agonists of the farnesoid-X-receptor (FXR) signaling pathway (AID 743220; active means well fitted activation curve with a large enough effect in the signal ratio in the repeat runs, not every such curve was filed as active; the % refers to the signal ratio). A digest of the protocol:
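Beta-lactamase reporter under UAS control in GeneBLAzer FXR HEK 293T cells (5000/well) measured with LiveBLAzer FRET substrate after 2 h at room temperature. Compound exposure lasted 16 h at 37C.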

The nature of assay [20]: qHTS assay for small molecule agonists of the antioxidant response element (ARE) signaling pathway (AID 743202; active means well fitted activation curve with a large enough effect in the signal ratio in the repeat runs, not every such curve was filed as active; the % refers to the signal ratio). The procedure, abridged:
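Read-out: LiveBLAzer B/G FRET substrate fluorescence after 2 h at room temperature, following 16 h compound treatment at 37 C of HepG2 cells carrying an ARE-driven beta-lactamase reporter.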

Several values for one entry are separate records, joined by “and”; a condition that tells them apart may be missing. Equal entries are not always repeated. Results filed as inconclusive are left out. A structure can be active in one record and inactive in another. Activity calls are given as the source filed them. Unless noted, the call rests on the fitted dose curve; in most records, active means well fitted curve in the direction sought with a large enough effect in the repeat runs; inconclusive means weak or mixed curves; inactive means no such curve, though single readings can be large; an effect the other way counts as inactive or inconclusive.

Chain of Vitamin D3 receptor (Homo sapiens) (P11473 whole entry, looked up): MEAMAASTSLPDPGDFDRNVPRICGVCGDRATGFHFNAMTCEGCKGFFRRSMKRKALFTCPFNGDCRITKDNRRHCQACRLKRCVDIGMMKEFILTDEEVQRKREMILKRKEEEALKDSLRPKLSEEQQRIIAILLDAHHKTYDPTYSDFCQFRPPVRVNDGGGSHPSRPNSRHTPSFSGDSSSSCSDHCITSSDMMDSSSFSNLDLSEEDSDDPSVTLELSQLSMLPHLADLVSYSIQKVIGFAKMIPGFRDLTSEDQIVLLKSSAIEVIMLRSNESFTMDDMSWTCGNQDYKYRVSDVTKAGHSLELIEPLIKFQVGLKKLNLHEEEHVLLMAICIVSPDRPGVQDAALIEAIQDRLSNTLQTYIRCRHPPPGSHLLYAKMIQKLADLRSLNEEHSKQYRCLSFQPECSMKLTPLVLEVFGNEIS
Chain of Peroxisome proliferator-activated receptor delta (Homo sapiens) (Q03181 whole entry, looked up): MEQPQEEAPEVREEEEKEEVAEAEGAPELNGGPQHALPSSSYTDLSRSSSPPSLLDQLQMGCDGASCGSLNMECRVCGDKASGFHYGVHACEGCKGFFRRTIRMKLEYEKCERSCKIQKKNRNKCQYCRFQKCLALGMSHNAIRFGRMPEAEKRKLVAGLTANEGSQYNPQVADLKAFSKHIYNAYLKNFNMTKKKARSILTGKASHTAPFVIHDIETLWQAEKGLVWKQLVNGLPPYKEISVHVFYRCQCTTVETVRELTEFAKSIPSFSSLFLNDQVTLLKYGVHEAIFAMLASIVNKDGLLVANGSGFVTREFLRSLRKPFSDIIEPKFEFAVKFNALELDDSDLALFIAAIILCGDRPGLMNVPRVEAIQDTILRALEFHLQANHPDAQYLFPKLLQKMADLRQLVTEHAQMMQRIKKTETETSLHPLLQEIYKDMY
Chain of Aryl hydrocarbon receptor (Homo sapiens) (P35869 whole entry, looked up): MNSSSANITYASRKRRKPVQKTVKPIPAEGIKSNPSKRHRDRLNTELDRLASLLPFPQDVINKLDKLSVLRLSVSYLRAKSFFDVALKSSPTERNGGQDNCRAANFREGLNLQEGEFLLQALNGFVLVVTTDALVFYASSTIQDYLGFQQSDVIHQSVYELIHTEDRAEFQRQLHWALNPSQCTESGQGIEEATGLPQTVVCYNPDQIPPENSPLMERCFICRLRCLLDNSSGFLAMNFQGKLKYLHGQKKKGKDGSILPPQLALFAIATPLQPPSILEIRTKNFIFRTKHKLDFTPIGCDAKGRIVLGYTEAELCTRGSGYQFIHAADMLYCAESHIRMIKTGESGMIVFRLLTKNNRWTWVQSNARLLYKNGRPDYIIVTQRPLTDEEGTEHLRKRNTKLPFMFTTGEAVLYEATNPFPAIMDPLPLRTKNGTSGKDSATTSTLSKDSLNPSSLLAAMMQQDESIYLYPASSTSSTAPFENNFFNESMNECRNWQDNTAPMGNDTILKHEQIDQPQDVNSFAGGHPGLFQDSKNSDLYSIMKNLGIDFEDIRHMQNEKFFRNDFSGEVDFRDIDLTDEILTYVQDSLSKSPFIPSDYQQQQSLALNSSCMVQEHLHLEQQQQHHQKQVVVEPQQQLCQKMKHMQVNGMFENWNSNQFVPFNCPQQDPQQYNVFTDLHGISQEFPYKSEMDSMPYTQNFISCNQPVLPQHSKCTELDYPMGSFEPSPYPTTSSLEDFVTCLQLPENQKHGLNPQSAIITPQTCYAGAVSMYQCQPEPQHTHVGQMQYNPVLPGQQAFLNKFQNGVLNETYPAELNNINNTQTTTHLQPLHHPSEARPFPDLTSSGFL
Chain of Bile acid receptor (Homo sapiens) (Q96RI1 whole entry, looked up): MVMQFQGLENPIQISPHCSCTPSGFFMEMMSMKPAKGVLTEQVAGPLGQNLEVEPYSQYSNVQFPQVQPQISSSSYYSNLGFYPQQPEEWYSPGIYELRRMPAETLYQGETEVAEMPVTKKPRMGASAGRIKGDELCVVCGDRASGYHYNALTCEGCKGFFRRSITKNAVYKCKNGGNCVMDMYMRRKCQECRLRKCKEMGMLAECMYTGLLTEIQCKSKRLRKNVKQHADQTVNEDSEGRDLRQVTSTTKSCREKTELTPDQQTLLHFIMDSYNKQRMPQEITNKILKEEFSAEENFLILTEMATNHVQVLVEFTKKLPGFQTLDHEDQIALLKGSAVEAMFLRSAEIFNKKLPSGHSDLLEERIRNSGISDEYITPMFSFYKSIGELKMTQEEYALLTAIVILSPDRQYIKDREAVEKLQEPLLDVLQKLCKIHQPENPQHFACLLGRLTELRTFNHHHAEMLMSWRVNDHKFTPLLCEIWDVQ
Chain of Peroxisome proliferator-activated receptor gamma (Homo sapiens) (P37231 whole entry, looked up): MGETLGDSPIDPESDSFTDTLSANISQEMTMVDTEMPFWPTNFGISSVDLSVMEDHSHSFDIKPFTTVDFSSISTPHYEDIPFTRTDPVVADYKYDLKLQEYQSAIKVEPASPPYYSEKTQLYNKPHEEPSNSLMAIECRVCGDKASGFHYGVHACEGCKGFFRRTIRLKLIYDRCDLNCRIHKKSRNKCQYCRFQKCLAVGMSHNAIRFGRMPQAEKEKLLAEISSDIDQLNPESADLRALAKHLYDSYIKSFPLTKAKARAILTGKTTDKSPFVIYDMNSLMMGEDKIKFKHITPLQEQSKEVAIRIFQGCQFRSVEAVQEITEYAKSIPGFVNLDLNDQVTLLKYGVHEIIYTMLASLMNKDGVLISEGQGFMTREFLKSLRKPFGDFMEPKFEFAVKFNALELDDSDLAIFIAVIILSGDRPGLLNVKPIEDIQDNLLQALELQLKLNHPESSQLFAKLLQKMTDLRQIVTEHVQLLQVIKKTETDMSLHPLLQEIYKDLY

As for `CCC(C)c1ccccc1O` (stereo not given), the Potency entry in [1], in assay [2], in assay [3], in [4], in [5] and in [6] was “inactive” in each case. In addition, the Potency entry in assay [7], in assay [8], in assay [9], in [11], in assay [12] and in assay [13] was “inactive” throughout. In addition, the Potency entry in assay [14] and in assay [17] was “inactive” throughout. Besides, the molecule was classed as inactive in assay [10], in assay [15] and in assay [16].

For the molecule `Cc1c(OCC(F)(F)F)ccnc1CS(=O)c1nc2ccccc2[nH]1` (stereo not given), in [1], the Potency is 4.22 µM (active) and 19.3 µM (active). The Potency entry in assay [2], in [3], in [4], in [5], in [6] and in [7] was “inactive” each time. Besides, the Potency result in assay [9], in assay [11], in assay [12], in assay [18], in [14] and in [17] was “inactive” throughout. The outcome in assay [10] and in assay [19] was inactive.

`O=Cc1ccccc1O`: the Potency result in [1], in assay [2], in assay [3], in [4], in assay [5] and in assay [20] was “inactive” each time. Moreover, the Potency entry in assay [6], in assay [7], in assay [9], in assay [11], in assay [12] and in assay [13] was “inactive” throughout. Moreover, the Potency entry in assay [14] and in [17] was “inactive” each time. The molecule was classed as inactive in [10] and in assay [15].

As for `CCOC(=O)C(C#N)=C(c1ccccc1)c1ccccc1`, the Potency entry in assay [1], in assay [2], in assay [3], in [5], in assay [6] and in assay [7] was “inactive” in each case. The Potency entry in [8], in assay [9], in assay [11], in [12], in assay [18] and in [13] was “inactive” each time. Further, the Potency entry in assay [14] and in assay [17] was “inactive” in each case. The Potency in assay [4] is 49 µM (active) and inactive. The molecule was classed as inactive in [10] and in assay [19].

Consider `CCCCOCCOCCOCCO`, for which the Potency result in assay [1], in assay [2], in [3], in [4], in assay [5] and in assay [20] was “inactive” throughout. Besides, the Potency entry in assay [6], in assay [7], in assay [8], in [9], in [11] and in [12] was “inactive” throughout. Further, the Potency result in assay [13], in [14] and in assay [17] was “inactive” in each case. Besides, the result in assay [10] and in assay [16] was inactive.

For the molecule `O=C(c1ccccc1)c1ccc(O)cc1O`, the Potency result in assay [1], in [2], in [3], in assay [4], in [5] and in assay [6] was “inactive” in each case. Further, the Potency entry in [7], in [8], in [9], in [11], in [12] and in assay [18] was “inactive” each time. For the same molecule, the Potency result in [13], in assay [14] and in [17] was “inactive” throughout. Besides, the outcome in assay [10] and in assay [19] was inactive.

As for `Cc1ccc2c(n1)Oc1ccc(C(C)C(=O)OCC(=O)N(C)C)cc1C2` (stereo not given), in assay [1], the Potency is 11.9 µM (active). Besides, the Potency entry in assay [2], in [3], in assay [4], in [5], in assay [20] and in assay [6] was “inactive” in each case. For the same molecule, the Potency result in assay [7], in assay [8], in assay [9], in assay [11], in [12] and in assay [13] was “inactive” in each case. Besides, the Potency result in [14] and in assay [17] was “inactive” in each case. The molecule was called inactive in assay [10] and in assay [16].

With `c1cc(-c2ccncc2)ccn1`, the Potency entry in [1], in assay [2], in assay [3], in assay [4], in assay [5] and in assay [6] was “inactive” in each case. In addition, the Potency entry in assay [7], in [8], in assay [9], in assay [11], in assay [12] and in assay [14] was “inactive” in each case. The Potency result in [17] is “inactive”. The call in assay [10] was inactive.

For the origin of these results see PubChem BioAssay (Tox21).
